Structures are written as SMILES. Screen size: about 39,000 compounds; about 3,300 (8.5%) were called active. The full list was thinned out, with actives kept by preference.

This assay deals with HepG2. Description: cytotoxicity call (relative viability < 0.9). As to conditions: 10 µM.
Take `Cc1noc(C)c1S(=O)(=O)Nc1ccc2c(c1)C(=O)N([C@@H](C)CO)C[C@@H](C)[C@@H](CN(C)CC1CCCCC1)OCCCC[C@@H](C)O2`: the cytotoxicity call was “inactive”. Then `CN1CCCN=C1C=Cc1cccc(O)c1.O=C(O)c1cc2ccccc2c(Cc2c(O)c(C(=O)O)cc3ccccc23)c1O`, with “inactive”; and `C[C@H]1CN([C@@H](C)CO)S(=O)(=O)c2ccc(C#CC3(O)CCCC3)cc2O[C@H]1CN(C)C(=O)Nc1cccc(F)c1`, with “inactive”. Consider `CO[C@@H]1CN(C)C(=O)c2ccc(NS(=O)(=O)c3cn(C)cn3)cc2OC[C@@H](C)N(CC2CC2)C[C@H]1C`, for which the cytotoxicity call is “inactive”. Regarding `C[C@H](CO)N1C[C@H](C)[C@@H](CN(C)Cc2ccc(-c3ccccc3)cc2)OCc2ccccc2-c2c(n(C)c3ccccc23)C1=O`, the cytotoxicity call was “inactive”. To `COc1ccc(CNC(=O)C[C@H]2C[C@@H]3c4cc(NC(=O)NC5CCCC5)ccc4O[C@@H]3[C@@H](CO)O2)cc1` belongs “inactive”. Take `C[C@@H]1CN([C@@H](C)CO)C(=O)c2c(c3ccccc3n2C)-c2ccccc2CO[C@@H]1CN(C)C(=O)Nc1ccc(-c2ccccc2)cc1`: the cytotoxicity call was “inactive”. Turning to `C[C@@H]1CCCCO[C@@H](CN(C)Cc2ccc3c(c2)OCO3)[C@@H](C)CN([C@@H](C)CO)C(=O)c2cc(NC(=O)Nc3ccccc3)ccc2O1`, the cytotoxicity call is “active”.

Consider `C[C@@H]1CCCCO[C@H](CN(C)C(=O)Nc2ccccc2)[C@H](C)CN([C@H](C)CO)C(=O)c2cc(NC(=O)NC3CCCCC3)ccc2O1`, for which the cytotoxicity call was “inactive”.

Take `C[Si](C)(C)O[Si](C)(C)O[Si](C)(C)C`: the cytotoxicity call is “inactive”. `O=C(C[C@@H]1CC[C@@H](NC(=O)Cc2ccccn2)[C@@H](CO)O1)NCCCN1CCOCC1`: the cytotoxicity call is “inactive”. Consider `c1cc[n+](C[n+]2ccccc2)cc1`, for which the cytotoxicity call was “inactive”.

On to `C[C@@H]1CN([C@@H](C)CO)C(=O)c2cc(NC(=O)c3ccccc3)ccc2O[C@@H](C)CCCCO[C@H]1CN(C)Cc1ccc(C(F)(F)F)cc1`, for which the cytotoxicity call was “active”. To `COc1ccc(NC(=O)Nc2ccc3c(c2)CC(=O)N([C@@H](C)CO)C[C@H](C)[C@H](CN(C)Cc2ccc(Oc4ccccc4)cc2)O3)cc1` belongs “active”. For the compound `COc1cccc(NC(=O)N[C@@H]2CC[C@@H](CC(=O)N3CCN(C)CC3)O[C@@H]2CO)c1`, the cytotoxicity call is “active”. With `Cc1ccc(S(=O)(=O)N(C)C[C@H]2OCCCC[C@H](C)Oc3ccc(NC(=O)NC4CCCCC4)cc3C(=O)N([C@H](C)CO)C[C@H]2C)cc1`, the cytotoxicity call was “inactive”. For `CN1C(=O)c2cc(NC(=O)C3CCCC3)ccc2OC[C@H]2O[C@H](CC(=O)NCCc3ccncc3)CC[C@@H]21`, the cytotoxicity call is “inactive”. Then `C[C@@H]1CN([C@H](C)CO)C(=O)Cc2cc(NC(=O)Nc3cccc4ccccc34)ccc2O[C@H]1CN(C)C(=O)Nc1ccc(F)cc1`, with “inactive”; and `C[C@@H]1CN([C@H](C)CO)C(=O)c2cc(NC(=O)NC3CCCCC3)ccc2O[C@H]1CN(C)S(=O)(=O)c1cn(C)cn1`, with “inactive”. For the compound `CNC(=O)C[C@H]1CC[C@@H]2[C@H](COC[C@@H](O)CN2C(=O)c2ccc3c(c2)OCO3)O1`, the cytotoxicity call is “active”. For `COc1ccc2nc3cc(Cl)ccc3c(Nc3cc(CN4CCCC4)c(O)c(CN4CCCC4)c3)c2n1.O=P(O)(O)O.O=P(O)(O)O.O=P(O)(O)O.O=P(O)(O)O`, the cytotoxicity call is “active”. Turning to `O=C(C[C@@H]1C[C@@H]2c3cc(NS(=O)(=O)c4ccccc4)ccc3O[C@@H]2[C@@H](CO)O1)NC1CCCCC1`, the cytotoxicity call was “inactive”.

`CCCC(=O)Nc1ccc2c(c1)C(=O)N(C)C[C@@H](OC)[C@H](C)CN(Cc1ccc(-c3ccccn3)cc1)[C@@H](C)CO2`: the cytotoxicity call was “inactive”. As for `C[C@H]1CCCCO[C@H](CN(C)CC2CCCCC2)[C@@H](C)CN([C@@H](C)CO)C(=O)c2cc(NC(=O)Nc3ccc(F)cc3)ccc2O1`, the cytotoxicity call is “active”. Then `C[C@@H](Oc1cc(-n2cnc3ccc(CN4CCN(C)CC4)cc32)sc1C(N)=O)c1ccccc1C(F)(F)F`, with “active”. To `CNC[C@H](O)c1ccc(O)c(O)c1` belongs “inactive”; to `O=C(C[C@@H]1C[C@H]2c3cc(NS(=O)(=O)c4ccc(F)cc4)ccc3O[C@H]2[C@@H](CO)O1)NCc1cccc(F)c1`, “inactive”; to `CC(C)CCN1CCn2c(CO)nnc2C1`, “inactive”. In the case of `Cc1ccc(S(=O)(=O)N(C)C[C@@H]2OCCCC[C@H](C)Oc3ccc(NC(=O)Nc4ccc(C(F)(F)F)cc4)cc3C(=O)N([C@@H](C)CO)C[C@@H]2C)cc1`, the cytotoxicity call is “inactive”. Then `C[C@H](CO)N1C[C@H](C)[C@@H](CN(C)Cc2ccc3c(c2)OCO3)OCCCC[C@H](C)Oc2ccc(NS(=O)(=O)c3ccccc3)cc2C1=O`, with “inactive”.

Regarding `C[C@@H]1CN([C@@H](C)CO)C(=O)c2ccccc2-c2ccccc2CO[C@@H]1CN(C)C(=O)Nc1cccc(Cl)c1Cl`, the cytotoxicity call was “inactive”. Take `C[C@@H]1CN([C@H](C)CO)C(=O)c2cccc(NC(=O)Nc3ccc(F)cc3)c2O[C@H]1CN(C)Cc1ccc(Cl)c(Cl)c1`: the cytotoxicity call was “inactive”.

Regarding `COc1ccc(NC(=O)N(C)C[C@H]2OCCCC[C@@H](C)Oc3ccc(NC(=O)Nc4c(C)noc4C)cc3C(=O)N([C@H](C)CO)C[C@@H]2C)cc1`, the cytotoxicity call is “inactive”.

As for `CC(C)(C)[S@@+]([O-])N1Cc2cc(C(=O)NCc3ccc4c(c3)OCO4)nc(-c3ccc(-c4ccccc4)cc3)c2[C@H]1CCO`, the cytotoxicity call was “inactive”. Regarding `C[C@@H]1CCCCO[C@H](CN(C)C(=O)Nc2ccc(C(F)(F)F)cc2)[C@@H](C)CN([C@H](C)CO)C(=O)c2cc(NS(C)(=O)=O)ccc2O1`, the cytotoxicity call was “inactive”. To `O=C(C[C@@H]1C[C@@H]2c3cc(NC(=O)c4ccc5c(c4)OCO5)ccc3O[C@@H]2[C@@H](CO)O1)NCc1ccc(Oc2ccccc2)cc1` belongs “inactive”. For `COc1cccc(C(=O)Nc2ccc3c(c2)C(=O)N(C)[C@H]2CC[C@H](CC(=O)NCC4CC4)O[C@@H]2CO3)c1`, the cytotoxicity call is “inactive”. To `C[C@@H]1CCCCO[C@@H](CN(C)C(=O)NC2CCCCC2)[C@H](C)CN([C@H](C)CO)C(=O)c2cc(NC(=O)CCC(F)(F)F)ccc2O1` belongs “inactive”; to `CCCNC(=O)N1C[C@@H](O)COC[C@H]2O[C@H](CC(=O)N3CCOCC3)CC[C@@H]21`, “inactive”; to `C[C@@H]1CN([C@@H](C)CO)C(=O)Cc2cc(NC(=O)Nc3ccc(F)cc3)ccc2O[C@H]1CN(C)CC1CCCCC1`, “inactive”. For the compound `O=C(C[C@@H]1CC[C@@H]2[C@H](COC[C@@H](O)CN2S(=O)(=O)c2ccccc2)O1)NCCN1CCCCC1`, the cytotoxicity call is “inactive”. To `C[C@H](CO)N1C[C@H](C)[C@@H](CN(C)Cc2ccc(-c3ccccc3)cc2)Oc2c(NC(=O)c3ccncc3)cccc2C1=O` belongs “active”. Then `C[C@@H]1CN([C@@H](C)CO)C(=O)Cc2cc(NC(=O)Cn3cnnn3)ccc2O[C@@H]1CN(C)Cc1ccc(-c2ccccc2)cc1`, with “inactive”.

`OCc1ccccc1O`: the cytotoxicity call is “inactive”. Consider `Clc1ccc(CSc2nc3ccccc3s2)cc1`, for which the cytotoxicity call was “inactive”. Take `COc1ccc(S(=O)(=O)N(C)C[C@@H]2Oc3ccc(NS(=O)(=O)c4c(C)noc4C)cc3C(=O)N([C@@H](C)CO)C[C@H]2C)cc1`: the cytotoxicity call was “inactive”. To `C[C@H]1CN([C@@H](C)CO)C(=O)c2cccc(NC(=O)c3cnccn3)c2O[C@H]1CN(C)C(=O)Nc1ccccc1` belongs “inactive”; to `Cc1noc(C)c1NC(=O)N(C)C[C@H]1Oc2ccc(NS(C)(=O)=O)cc2C(=O)N([C@H](C)CO)C[C@H]1C`, “inactive”; to `C[C@@H]1CCCCO[C@H](CN(C)Cc2ccc3c(c2)OCO3)[C@@H](C)CN([C@H](C)CO)C(=O)c2cc(NC(=O)Nc3ccc(C(F)(F)F)cc3)ccc2O1`, “active”.

`C[C@@H]1CCCCO[C@@H](CN(C)S(=O)(=O)c2ccc(Cl)cc2)[C@@H](C)CN([C@@H](C)CO)C(=O)c2cc(NC(=O)Nc3ccc4c(c3)OCO4)ccc2O1`: the cytotoxicity call was “inactive”. `Cc1ccc(S[C@]2(C(=O)O)CC(=O)N(C3Cc4ccccc4C3)[C@@H]2c2ccc(CO)cc2I)cc1`: the cytotoxicity call was “inactive”. For the compound `C[C@H]1CCCCO[C@H](CN(C)S(=O)(=O)c2cccs2)[C@@H](C)CN([C@@H](C)CO)C(=O)c2cc(NC(=O)Nc3ccc(F)cc3)ccc2O1`, the cytotoxicity call is “inactive”. Then `CN(C)CC(=O)Nc1ccc2c(c1)C(=O)N(C)[C@H]1CC[C@H](CC(=O)Nc3cccc(Cl)c3)O[C@@H]1CO2`, with “inactive”; and `C[C@H](CO)N1C[C@H](C)[C@@H](CN(C)C(=O)Cc2ccccc2)OCCCC[C@H](C)Oc2ccc(NC(=O)Nc3ccc4c(c3)OCO4)cc2C1=O`, with “inactive”.

For the compound `C[C@@H]1CN([C@H](C)CO)C(=O)c2cc(NC(=O)Cc3ccccc3)ccc2O[C@@H](C)CCCCO[C@H]1CN(C)C(=O)Nc1ccc2c(c1)OCO2`, the cytotoxicity call was “inactive”. For `COc1ccc(NC(=O)Nc2cccc3c2O[C@@H](CN(C)Cc2ccc(-c4ccccc4)cc2)[C@@H](C)CN([C@@H](C)CO)C3=O)cc1`, the cytotoxicity call is “inactive”. To `CCN1CCCC[C@@H]1C(=O)O` belongs “inactive”. For `COc1ccc2c3c([nH]c2c1)[C@H](CO)N(C[C@]13CCN(CC1)CC1CCCCC1)C(=O)Nc1c(noc1C)C`, the cytotoxicity call is “inactive”. To `OC[C@H]1CC[C@@H]2O[C@H](CCc3ccc(C#Cc4ccccc4)cc3)[C@H](n3cc(-c4ccccc4)nn3)C[C@@H]2O1` belongs “inactive”. Then `COc1ccc(NC(=O)N(C)C[C@@H]2Oc3ccc(NS(C)(=O)=O)cc3C(=O)N([C@H](C)CO)C[C@@H]2C)cc1`, with “inactive”. To `Cn1c(=O)c2c(nc3n2CC=NN3)n(C)c1=O` belongs “inactive”; to `Cc1noc(C)c1NC(=O)N(C)C[C@H]1Oc2ccc(NC(=O)C3CC3)cc2CC(=O)N([C@@H](C)CO)C[C@@H]1C`, “inactive”; to `C[C@H](CO)N1C[C@H](C)[C@@H](CN(C)S(C)(=O)=O)OCCCC[C@H](C)Oc2ccc(NS(C)(=O)=O)cc2C1=O`, “inactive”. Turning to `C[C@H](CO)N1C[C@H](C)[C@@H](CN(C)C(=O)N[C@H](C)c2ccccc2)OCc2ccccc2-c2c(n(C)c3ccccc23)C1=O`, the cytotoxicity call was “inactive”.

For the origin of these results see the antibiotic and cytotoxicity screens of Wong et al. (2023).
